Measured values from PubChem BioAssay AID686979 (National Center for Advancing Translational Sciences (NCATS), 2013).
About 50,000 (12%) of roughly 420,000 compounds were called active. Entries that show only a call come without a potency. About 26% were inconclusive and are not listed. Only a selection was taken, and actives are over-represented in it overall. Values without a mark were called inactive. Calls follow the shape of the dose curve; as a rule, active = well fitted inhibition curve with a large enough effect; inconclusive = small, poorly fitted or top-dose-only effect; inactive = flat fitted curve, though single readings scatter.

test: qHTS for Inhibitors of human tyrosyl-DNA phosphodiesterase 1 (TDP1): qHTS in cells in presence of CPT; settings: chicken DT40 Tdp1-/-;hTDP1 cells + 20 nM CPT, ATP luminescence, 48 h; series mostly up to 46.2 µM; also: nearly all actives have a fitted effect of over 55% in size
In short: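 Chicken DT40 Tdp1-/- cells complemented with human TDP1, 400 cells/well, exposed to compounds plus 20 nM camptothecin for at least 48 h at 37 C; viability read as ATP content by CellTiter-Glo luminescence.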
Potency is read from the fitted curve at half-maximal effect.

Row | SMILES | Potency | activity change, negative = growth inhibition
1 | O=C(Cc1c[nH]c2ccccc12)N/N=C/c1cccc(F)c1 | inactive | –
2 | O=C(Nc1ccn(Cc2ccc(F)cc2)n1)c1ccncc1 | 18.4 µM (active) | –
3 | O=C(NCc1ccc2c(c1)OCO2)c1cc([N+](=O)[O-])ccc1N1CCOCC1 | 3.26 µM (active) | –
4 | CSc1c(SCc2ccccc2)cnn(Cc2ccccc2)c1=O | inactive | –
5 | CCCCn1c(N)c(N(CCOC)C(=O)CSCC(=O)Nc2cccc(C)c2)c(=O)[nH]c1=O | inactive | –
6 | OCC1(CCOc2ccccc2)CCN(Cc2cn[nH]c2-c2ccccc2)CC1 | inactive | –
7 | COc1ccc(OC)c(-c2csc(-c3c(N)c(C(=O)c4ccccc4)n4ccccc34)n2)c1 | inactive | –
8 | CC(Cc1cccs1)NC(=O)NC1CCCCC1 (stereo not given) | inactive | –
9 | Cc1cc(-c2ccc(C)c(S(=O)(=O)N3c4ccccc4CC3C)c2)on1 (stereo not given) | 18.4 µM (active) | –
10 | COCCn1c(=O)c(-c2ccc(OC)cc2)nc2cnc(Oc3cccc(Cl)c3)nc21 | inactive | –
11 | O=C(CC12CC3CC(CC(C3)C1)C2)NCc1ccco1 | inactive | –
12 | CCc1noc(C)c1C(=O)NCCN1Cc2cc(OC)ccc2OC(CC)C1 (stereo not given) | – | -8.71% [at 9.04 µM]
13 | Cc1nc2ccc(NC(=O)C3CCCCC3)cc2s1 | inactive | –
14 | COc1ccc(-n2c(-c3ccc(Cl)cc3)n[nH]c2=S)c(OC)c1 | inactive | –
15 | c1ccc2c(NC3C4CC5CC(C4)CC3C5)nc(N3CCOCC3)nc2c1 (stereo not given) | 10.3 µM (active) | –
16 | CCOC(=O)C1CCCN(C(=O)CSc2nnc3nc(C)cc(C)n23)C1 (stereo not given) | 25.9 µM (active) | –
17 | CCCc1ccc(-c2c(C)sc(NC(=O)c3ccnn3C)c2C#N)cc1 | 23.1 µM (active) | –
18 | CCOc1ccc(N2CC(c3nc4ccccc4n3CCOc3ccc(OC)cc3)CC2=O)cc1 (stereo not given) | 20.6 µM (active) | –
19 | CC1CCCCN1S(=O)(=O)CCNC(=O)c1ccccc1 (stereo not given) | inactive | –
20 | O=C(CCN1CCc2ccccc2C(O)(c2ccccc2)C1)c1ccc2c(c1)OCCO2 (stereo not given) | 2.31 µM (active) | –
21 | COCc1c(C(=O)N/N=C(\C)c2ccncc2)nnn1-c1nonc1N | inactive | –
22 | CC(C)CN1CCC1(C)C(=O)Nc1ccc(OC(F)F)cc1 (stereo not given) | inactive | –
23 | CCOC(=O)N1CCN(CC(=O)c2c(C)[nH]c3ccccc23)CC1 | 18.4 µM (active) | –
24 | CCOC(=O)N1CCN(c2cc(C)c([N+](=O)[O-])cc2F)CC1 | 20.6 µM (active) | –
25 | Nc1nc(COC(=O)CCC(=O)c2ccc(Cl)cc2)nc(Nc2ccccc2)n1 | inactive | –

Row | SMILES | Potency | activity change, negative = growth inhibition
26 | COc1ccccc1C(c1nnnn1C(C)(C)C)N1CCN(Cc2ccccc2)CC1 (stereo not given) | inactive | –
27 | COc1cc(/C=N/N=C(\N)c2nonc2N)cc(OC)c1OC | inactive | –
28 | O=C(COC(=O)CCCN1C(=O)c2cccc3cccc(c23)C1=O)NC1CCS(=O)(=O)C1 (stereo not given) | inactive | –
29 | Cc1cccc(C)c1NC(=O)CS(=O)CC(=O)N1CCN(c2ccccc2)CC1 (stereo not given) | inactive | –
30 | C[C@H]1CN([C@@H](C)CO)S(=O)(=O)c2ccc(Br)cc2O[C@H]1CN(C)C(=O)c1cnccn1 | inactive | –
31 | COc1ccc(C(=O)C2CCCN(C(=O)c3cnsn3)C2)c(C)c1 (stereo not given) | inactive | –
32 | Cc1ccc(/C=N/NC(=O)CN2CCN(Cc3ccccc3)CC2)s1 | inactive | –
33 | Cc1cc2nc(NC(=O)c3ccc(S(=O)(=O)N4CCOCC4)cc3)sc2cc1C | inactive | –
34 | O=C(Nc1cccc(C(=O)O)c1)/C(=C\c1ccccc1)NC(=O)c1ccc(Br)o1 | inactive | –
35 | O=C(COC(=O)c1ccccc1O)NCc1ccco1 | inactive | –
36 | O=C(COc1ccccc1F)Nc1ccc(C(=O)OCc2cc(=O)n3nc(C4CC4)sc3n2)cc1 | inactive | –
37 | CC1CC(=O)N(CC(=O)Nc2cccc(Cl)c2)c2ccccc2S1(=O)=O (stereo not given) | inactive | –
38 | Cc1ccc(S(=O)(=O)N(Cc2cc3ccccc3[nH]c2=O)CC2CCCO2)cc1 (stereo not given) | inactive | –
39 | COC(=O)CSc1nc(C2CC2)nc2ccccc12 | inactive | –
40 | COc1ccc(C(=O)N(C)Cc2ccc(OC)c(OC)c2OC)cc1S(=O)(=O)N1CCOCC1 | inactive | –
41 | COc1cc(/C=C/C(=O)O)cc(S(=O)(=O)Nc2ccccc2SC)c1OC | inactive | –
42 | COc1cc(C)c(CN2CCc3nnc(C(C)NC(=O)c4cccnc4)n3CC2)cc1C (stereo not given) | inactive | –
43 | CCN(CC(=O)Nc1cc(Cl)ccc1C)C(=O)CSCc1ccc(C)cc1 | 1.3 µM (active) | –
44 | Cc1ccc(O)c(NC(=O)CCS(=O)(=O)c2nc(-c3ccc4c(c3)OCO4)cc(C(F)(F)F)n2)c1 | 8.2 µM (active) | –
45 | COc1ccc(-c2cn(-c3ccc(C)cc3)c(=O)n2CC(=O)Nc2ccc(OC)c(OC)c2)cc1 | inactive | –
46 | Cc1cccc(-n2ncc(C(=O)N3CCC(C)CC3)c2C2CCN(C(=O)OC(C)(C)C)CC2)c1 | inactive | –
47 | COc1ccc(Nc2nnc(C)c3ccccc23)cc1 | inactive | –
48 | CCC(C)NC(=O)/C=C/c1ccc(S(=O)(=O)NCc2ccco2)cc1 (stereo not given) | inactive | –
49 | CCCC(=O)Nc1ccc2oc(-c3ccc(O)c(Br)c3)nc2c1 | inactive | –
50 | COc1ccc(CCNC(=O)COC(=O)c2cnc(Cl)c(Cl)c2)cc1 | inactive | –

Row | SMILES | Potency | activity change, negative = growth inhibition
51 | CCOCCCN1C(=O)CN(C2CCCCC2)C(=O)C1c1ccc(OCC)c(OC)c1 (stereo not given) | inactive | –
52 | CC(=O)c1ccc(Nc2nc(C(N)c3ccccc3Cl)cs2)cc1 (stereo not given) | 14.6 µM (active) | –
53 | O=C1OC(Oc2ccc(Br)cc2)(c2ccccc2)c2ccccc21 (stereo not given) | inactive | –
54 | COc1ccc(CCNC(=O)COC(=O)C2CC2C)cc1 (stereo not given) | inactive | –
55 | CCOC(=O)CNC(=O)CSc1ncccc1-c1nc2ccccc2[nH]1 | inactive | –
56 | CC(=O)n1c(C=Nc2ccccc2)c(O)c2ccccc21 | inactive | –
57 | Cc1occc1-c1nnc(SCC(=O)NC2(C#N)CCCC2)n1C | inactive | –
58 | CC(=O)Nc1ccc(N2C(=O)CC(Sc3nccc(C)n3)C2=O)cc1 (stereo not given) | inactive | –
59 | O=C(COC(=O)c1ccco1)Nc1ccc(Cl)cn1 | inactive | –
60 | O=C(CSc1ncnc2scc(-c3ccccc3)c12)NCc1ccc2c(c1)OCO2 | inactive | –
61 | Cc1cccc(NC(=O)N2CCN(C)c3ncccc32)c1C | inactive | –
62 | CS(=O)(=O)N1CCN(c2cccc(Cl)n2)CC1 | inactive | –
63 | O=C(OCCOCn1cc(Br)c(=O)[nH]c1=O)c1ccccc1 | inactive | –
64 | NS(=O)(=O)c1ccc(NC(=O)COc2ccc(S(=O)(=O)NC3CCCCC3)cc2)cc1 | inactive | –
65 | CSc1ncnc2c1ncn2CC(=O)C1CCC2C3CCC4=CC(=O)CCC4(C)C3CCC12C (stereo not given) | 5.8 µM (active) | –
66 | O=C1CC(C(=O)O)NC(=S)N1 (stereo not given) | inactive | –
67 | C(#CCN1CCOCC1)CCCN1CCOCC1 | inactive | –
68 | CN(Cc1ccc(F)cc1)C(=O)CN1C(=O)c2ccccc2S1(=O)=O | inactive | –
69 | CC(=O)NC(Cc1ccccc1)C(=O)NC1CCN(c2ncccc2[N+](=O)[O-])CC1 (stereo not given) | inactive | –
70 | Cc1ccccc1CNC(=O)C1CCCN(S(=O)(=O)N(C)c2ccc(F)cc2)C1 (stereo not given) | 23.1 µM (active) | –
71 | O=S(=O)(NCCc1ccncc1)c1ccccc1 | inactive | –
72 | CN(Cc1ccccc1)C(=O)c1ccc(NC2=NC3CS(=O)(=O)CC3S2)cc1 (stereo not given) | inactive | –
73 | Cc1nn(Cc2ccc(F)cc2)c(C)c1NC(=O)c1cc(CC(C)C)on1 | 20.6 µM (active) | –
74 | O=C(NNC(=O)C1CCC1)c1ccccc1 | inactive | –
75 | Cc1ccc(SCC(=O)NNC(=O)c2ccc(S(C)(=O)=O)cc2)cc1 | inactive | –

Row | SMILES | Potency | activity change, negative = growth inhibition
76 | COc1ccccc1S(=O)(=O)c1c(C)cc(C)[nH]c1=O | inactive | –
77 | COc1ccc(CCNC(=O)CN2C(=O)CCSc3ccccc32)c(OC)c1 | inactive | –
78 | Cc1ccccc1C(=O)Nc1ccccc1NC(=O)c1ccccc1C | inactive | –
79 | CC(C)Nc1nnc(SCC(=O)c2c[nH]c3ccccc23)s1 | inactive | –
80 | CCCC/C=C/c1cccc2nncn12 | inactive | –
81 | Cc1ccc(-c2nnc(Nc3ccc(C(=O)N(C)C)cc3)c3ccccc23)cc1S(N)(=O)=O | inactive | –
82 | Cc1cccc(OCC(=O)N(Cc2ccc(C(C)C)cc2)Cc2ccco2)c1C | 16.4 µM (active) | –
83 | O=C(CN1C(=O)C2C3C=CC(C3)C2C1=O)NCC1COc2ccccc2O1 (stereo not given) | inactive | –
84 | O=C(CN1CCOC1=O)N1CCCC(Nc2ccc(F)c(F)c2)C1 (stereo not given) | inactive | –
85 | CCOC(=O)[C@@H]1[C@H]2COc3cc(OC)ccc3[C@@H]2N2C(=O)N(c3cccc(C)c3)C(=O)[C@@]12C | inactive | –
86 | CCOc1ccc(CN2CCNC(=O)C2CC(=O)NCCCC2CCCC2)cc1 (stereo not given) | 16.4 µM (active) | –
87 | C[C@@H]1CN([C@H](C)CO)S(=O)(=O)c2ccc(C#C[C@@H](C)O)cc2O[C@@H]1CN(C)Cc1ccc(-c2ccccc2)cc1 | 11.6 µM (active) | –
88 | COC(=O)c1sc2ncccc2c1OCc1ccc(Cl)cc1Cl | inactive | –
89 | OC(c1ccc(Cl)cc1)C(CN1CCOCC1)c1ccccc1 (stereo not given) | inactive | –
90 | C=CCc1ccccc1OCC(=O)N/N=C/c1ccccc1OCC | inactive | –
91 | O=C(NC(=S)Nc1ccc(Br)cc1F)C1CCCCC1 | inactive | –
92 | CCNC(=O)N(CC)C[C@H]1N[C@@](CC)(C(=O)OC)[C@H]2C(=O)N(Cc3ccccc3)C(=O)[C@@H]12 | inactive | –
93 | CCOC(=O)c1oc2c(CN3CCN(C)CC3)c(O)ccc2c(=O)c1-c1ccc(Br)cc1 | inactive | –
94 | CCOc1ccc(/C=C/C(=O)N(CC)CC(=O)NCc2cccs2)cc1OC | inactive | –
95 | Cc1ccc(C)c(S(=O)(=O)n2cnc3ccccc32)c1 | inactive | –
96 | CCOCCCNC(=S)Nc1ccc2nc(N3CCN(CC)CC3)cc(C)c2c1 | inactive | –
97 | O=C(/C=C/c1ccc(Cl)cc1)Nc1ccc(S(=O)(=O)Nc2ncccn2)cc1 | inactive | –
98 | COc1ccc(NC(=O)CCCc2nnc3n(CCC(C)C)c(=O)c4sccc4n23)c(OC)c1 | inactive | –
99 | O=C(CSc1nnc(SCc2ccc(Cl)cc2)s1)N/N=C/c1ccccc1Cl | 18.4 µM (active) | –
100 | Clc1cccc(Cl)c1Cn1nnc(-c2cccs2)n1 | inactive | –
